# From PubChem BioAssay (NCATS)
# Records with an inconclusive call do not appear. Activity calls are given as the source filed them. The call rests on the fitted dose curve; in most records, active means well fitted inhibition curve with a large enough effect; inconclusive means small, poorly fitted or top-dose-only effect; inactive means no such curve, though single readings can be large or run the other way.
# Assay: HTS Assay for Allosteric Antagonists of the Human D2 Dopamine Receptor: Hit Validation in HTRF (AID 624455);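 further: stable D1 dopamine receptor cell line scored for blocking the D1 response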
# Conditions: Cells stably expressing D1 dopamine receptor, inhibition mode; series mostly up to 46.1 µM; activity, negative = inhibition: at the top concentration
# Procedure, shortened: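 Hit validation in cells stably expressing the D1 dopamine receptor, run in HTRF format. Compounds were tested for their ability to inhibit the D1-mediated response.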
# On the % scale 0 is the no-effect control and ±100 the full control effect.
row,SMILES,"activity, negative = inhibition"
1,OCC1O[C@H](O)C(Cl)C(O)C1O (some centres not stated),-8.95% (inactive)
2,O=C(O)c1cc(=O)c2ccccc2[nH]1,-3.22% (inactive)
3,C=C[C@H]1CN2CC[C@@H]1C[C@@H]2[C@@H](O)c1ccnc2ccc(OC)cc12,2.88% (inactive)
4,O=C1C(SCCO)=C(SCCO)C(=O)c2ccccc21,11.1% (inactive)
5,CO/N=C(\C(=O)N[C@@H]1C(=O)N2C(C(=O)O)=C(COC(C)=O)CS[C@H]12)c1csc(N)n1,2.76% (inactive)
6,O=C(O)CNC(=O)C(CS)Cc1ccccc1 (configuration not stated),-1.79% (inactive)
7,c1ccc(-c2ccccn2)nc1,-3.53% (inactive)
8,O=C(CCCCCN1CCN(c2ccccc2-c2ccccc2)CC1)NC1CCCc2ccccc21 (configuration not stated),10.2% (inactive)
9,O=c1[nH]c2cc(C(F)(F)F)ccc2n1-c1cc(C(F)(F)F)ccc1O,-0.649% (inactive)
10,Nc1nc(Cl)nc2c1ncn2[C@@H]1O[C@H](CO)[C@@H](O)[C@H]1O,-15.5% (inactive)
11,Oc1cc2c(cc1O)CN(C(=S)NCCc1ccc(Cl)cc1)CCC2,5.46% (inactive)
12,NC(=O)C(=O)O,-2.54% (inactive)
13,CCCCC/C=C\CC(O)/C=C/c1cccc(CC(O)CCCCO)n1 (configuration not stated),4.71% (inactive)
14,Nc1nc(Nc2ccccc2)nc2c1ncn2[C@@H]1O[C@H](CO)[C@@H](O)[C@H]1O,-2.12% (inactive)
15,OCC1O[C@H]([S-])[C@H](O)[C@@H](O)[C@@H]1O.[Au+] (some centres not stated),-2.54% (inactive)
16,Fc1cccc(/C=N/N=C/c2cccc(F)c2)c1,-5.55% (inactive)
17,c1cnc2c(c1)ccc1cccnc12,-5.05% (inactive)
18,Oc1ccccc1O,-6.07% (inactive)
19,CNC(=O)[C@H]1O[C@@H](n2cnc3c(NCc4cccc(I)c4)ncnc32)[C@H](O)[C@@H]1O,0.425% (inactive)
20,COc1cccc(C(=O)NCCN2CCN(c3ccc(Cl)cc3)CC2)c1,2.28% (inactive)
21,Brc1c(Br)c(Br)c2n[nH]nc2c1Br,6.51% (inactive)
22,CNc1ncnc2c1ncn2[C@@H]1O[C@H](CO)[C@@H](O)[C@H]1O,2.46% (inactive)
